In the library only some 5.5% were active in any assay of this set; here they are far more common.
CBFb-RUNX1 inh – qHTS Assay for Compounds Blocking the Interaction Between CBF-beta and RUNX1 for the Treatment of Acute Myeloid Leukemia; Runt-related transcription factor 1 (Homo sapiens) + Core-binding factor subunit beta …; AID 1477, 2009; 230,000 tested, under 10 active; AlphaScreen CBFb-His/RUNX1-biotin binding, biochemical; Potency, µM (series often up to 59.8 µM), usual class: inhibitors
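Proteins preincubated together for 20 min at RT before compound addition; 15 min later, nickel and streptavidin beads were added and left 90 min prior to AlphaScreen measurement.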
Six1-Eya2 blk – qHTS Assay for Inhibitors of the Six1/Eya2 Interaction; AlphaScreen GST-Six1/His-Eya2 binding, biochemical; stronger effect = lower value; activity change, % (concentration not given with the values); 0.56% of 360,000 active; in the data active = activity change below about -65%; inconclusive = mostly about -30% to -63%
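Compounds are tested against tagged Six1 and Eya2 proteins bridged by glutathione donor and nickel acceptor beads; after a one-hour incubation at 37 °C without light, AlphaScreen emission is recorded.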
Gal4-VP16 FLuc – VP16 counterscreen qHTS for inhibitors of ROR gamma transcriptional activity. Drosophila S2 Gal4-VP16 UAS-luciferase, luminescence, 20 h. Potency, µM (top dose mostly 53.6 µM), actives largely listed as inhibitors. 3.5% of 310,000 active. AID 2546, 2010;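 note: Gal4-VP16 expression switched on by copper sulfate through the metallothionein promoter; nearly all actives have a fitted effect of over 50% in size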
CtBP-E1A inh – qHTS Assay for Inhibitors of the CtBP/E1A Interaction; AlphaScreen GST-E1A/His-CtBP binding, 1536-well; stronger effect = lower value; activity change, % (test concentration not listed); CtBP / adenovirus E1A interaction (AlphaScreen); 0.49% of 340,000 active; in the data active = activity change below about -65%; inconclusive = mostly about -30% to -63%
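Steps: dispense buffer (Tris pH 8.0, NaCl 300 mM, TCEP 1 mM, BSA, Tween 20); add 5X protein mix (GST-E1A, His-CtBP, 125 nM each); pin 23 nL compound; 2 h at 37 °C, dark; add 5X beads (50 ug/mL); 1 h; read.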
MBNL1-CUG inh – qHTS Assay for Inhibitors of MBNL1-poly(CUG) RNA binding; 0.036% of 280,000 active; Potency, µM (doses to about 57.5 µM), hits mostly inhibitors; AID 2675, 2010; TR-FRET MBNL1-His/biotin-(CUG)12 binding, 665/545 ratio; active = well fitted inhibition curve with a large enough effect in the signal ratio, with a control signal flat, not every such curve was filed as active; inconclusive = small, poorly fitted or top-dose-only effect, or effect the other way, or a change in a side signal; inactive = no such curve, though single readings can be large or run the other way; the % refers to the signal ratio
Target sequence (Q9NR56 whole entry, looked up): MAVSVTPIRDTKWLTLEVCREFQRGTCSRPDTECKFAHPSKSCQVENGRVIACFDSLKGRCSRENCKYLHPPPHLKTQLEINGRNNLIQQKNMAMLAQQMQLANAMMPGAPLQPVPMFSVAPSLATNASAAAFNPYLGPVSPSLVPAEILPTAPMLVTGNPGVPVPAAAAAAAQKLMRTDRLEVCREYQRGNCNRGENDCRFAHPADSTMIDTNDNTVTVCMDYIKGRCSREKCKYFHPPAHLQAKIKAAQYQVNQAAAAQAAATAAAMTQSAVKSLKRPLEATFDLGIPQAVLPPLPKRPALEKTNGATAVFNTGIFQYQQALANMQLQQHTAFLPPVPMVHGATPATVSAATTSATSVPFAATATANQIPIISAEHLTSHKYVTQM
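MBNL1-His + Biotin-(CUG)12, cpd titration 92 nM–58 uM; Tb anti-His Ab 0.055 ng/ul, SA-XL665 5 nM (final); 60 min RT; ratiometric 665/545 nm, Ex 340 nm; normalized to buffer and full-complex controls.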
RORg inh – qHTS for inhibitors of ROR gamma transcriptional activity. Nuclear receptor ROR-gamma (Mus musculus), P51450. Drosophila S2 Gal4-RORgamma UAS-luciferase reporter, 20 h. Potency, µM (highest dose often 53.6 µM), usual class: inhibitors. 5.4% of 310,000 active. AID 2551, 2010; note: nearly all actives have a fitted effect of over 60% in size
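In this cell-based reporter format, copper sulfate (700 uM final) drives Gal4–ROR gamma fusion expression from a metallothionein promoter in Drosophila Schneider cells; compounds preincubated 1 hr, reporter read after 20 hr at ambient temperature.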
Hits are given with their value; [ ] = dose if it differs, or a comment. Unless noted, calls come from the whole dose curve; as a rule, active = well fitted curve in the direction sought with a large enough effect; inconclusive = small, poorly fitted or top-dose-only effect, or another doubt; inactive = no such curve, though single readings can be large; an effect the other way counts as inactive or inconclusive.

`COc1cc(SC#N)ccc1N=Cc1c(C)[nH]n(-c2ccc(Cl)cc2)c1=O` gave CBFb-RUNX1 inh inactive, Six1-Eya2 blk inactive, Gal4-VP16 FLuc 5.6µM, CtBP-E1A inh inactive, MBNL1-CUG inh inactive and RORg inh 5.6µM.
`O=C(NCCNC(=O)c1ccc(Cl)cc1Cl)c1ccc(Cl)cc1Cl` gave Six1-Eya2 blk inactive and CtBP-E1A inh inactive.
Screening Cn1cccc1C(=O)NC(=O)COC(=O)CNC(=O)CNC(=O)c1ccc(Cl)cc1Cl returned CBFb-RUNX1 inh inactive, Six1-Eya2 blk inactive, Gal4-VP16 FLuc inactive, CtBP-E1A inh inactive, MBNL1-CUG inh inactive and RORg inh inactive.
For Cc1ccccc1C(=O)c1cccn1CC(=O)NCc1cccc(Cl)c1 the results were Six1-Eya2 blk inactive, Gal4-VP16 FLuc inactive, CtBP-E1A inh inactive, MBNL1-CUG inh inactive and RORg inh inactive.
For Cc1cccc(OCCCC(=O)Nc2ccc(S(=O)(=O)Nc3nccs3)cc2)c1C the results were Six1-Eya2 blk inactive, Gal4-VP16 FLuc inactive, CtBP-E1A inh inactive, MBNL1-CUG inh inactive and RORg inh inconclusive.
For C/C=C/C=C/C(=O)Nc1nccs1 the results were CBFb-RUNX1 inh inactive, Six1-Eya2 blk inactive, Gal4-VP16 FLuc 5.6µM, CtBP-E1A inh inactive and RORg inh 10µM.
Screening Cc1ccccc1C(=O)NC(=S)Nc1ccc(S(=O)(=O)N2CCN(C)CC2)cc1 returned CBFb-RUNX1 inh inactive, Six1-Eya2 blk inactive, Gal4-VP16 FLuc inconclusive, CtBP-E1A inh inactive, MBNL1-CUG inh inactive and RORg inh inactive.
For C/C=C(\C)C(=O)NCCN1C2=NC[C@H](C(C)C)N2C[C@H]1Cc1ccc(O)cc1 the results were CBFb-RUNX1 inh inactive, Six1-Eya2 blk inactive, Gal4-VP16 FLuc inactive, CtBP-E1A inh inactive, MBNL1-CUG inh inactive and RORg inh inactive.
Screening CCC(=O)OCCNc1cc(Sc2nccn2C)c2nonc2c1[N+](=O)[O-] returned CBFb-RUNX1 inh inactive, Six1-Eya2 blk inactive, Gal4-VP16 FLuc 4µM, CtBP-E1A inh inactive, MBNL1-CUG inh inconclusive and RORg inh 4.5µM.
`Cc1nc(C(=O)NNC(=O)c2cccc(Cl)c2)c(C(F)(F)F)o1` gave CBFb-RUNX1 inh inactive, Six1-Eya2 blk inactive, Gal4-VP16 FLuc inactive, CtBP-E1A inh inactive, MBNL1-CUG inh inactive and RORg inh 8.9µM.
Screening COC(=O)c1ccc(NC(=S)NCCc2ccccc2C)cc1 returned CBFb-RUNX1 inh inactive, Six1-Eya2 blk inactive, Gal4-VP16 FLuc 14µM, CtBP-E1A inh inactive, MBNL1-CUG inh inactive and RORg inh 13µM.
For COc1ccc(NC(=O)/C(Cl)=C(/Cl)S(=O)(=O)Cc2ccccc2)cn1 the results were CBFb-RUNX1 inh inactive, Six1-Eya2 blk inactive, Gal4-VP16 FLuc 3.2µM, CtBP-E1A inh inactive, MBNL1-CUG inh inactive and RORg inh inconclusive.
`O=C(O)CCNc1cc(N2CCN(C(=O)c3ccco3)CC2)c2noc3c2c1C(=O)c1ccccc1-3` gave Six1-Eya2 blk -74, Gal4-VP16 FLuc inactive, CtBP-E1A inh -85, MBNL1-CUG inh inconclusive and RORg inh inactive.
For CCN(CC)c1ccc(/C=N/N2CCN(Cc3ccccc3)CC2)c(O)c1 the results were CBFb-RUNX1 inh inactive, Six1-Eya2 blk -75, Gal4-VP16 FLuc inactive, CtBP-E1A inh inconclusive and RORg inh inactive.
Screening COC(=O)c1ccc(NS(=O)(=O)c2cc3c4c(c2)CCC(=O)N4CCC3)cc1 returned Six1-Eya2 blk inactive and CtBP-E1A inh inactive.
For CCOC(=O)c1c(-c2cccc([N+](=O)[O-])c2)csc1NC(=O)CCCOc1ccccc1 the results were CBFb-RUNX1 inh inactive, Six1-Eya2 blk inactive, Gal4-VP16 FLuc 8.9µM, CtBP-E1A inh inactive, MBNL1-CUG inh inactive and RORg inh inconclusive.
`C[C@H](O)[C@@H]1C(=O)N2CCc3ccc(N4CCOCC4)cc3[C@@H]2C[C@@H]1N(C)C(=O)Nc1ccccc1` gave Six1-Eya2 blk inactive and CtBP-E1A inh inactive.
For O=C(NC(=S)NCc1ccccc1)c1cccc(Cl)c1 the results were Six1-Eya2 blk inactive, Gal4-VP16 FLuc 7.08µM, CtBP-E1A inh inactive, MBNL1-CUG inh inactive and RORg inh 6.31µM.
O=C(COc1ccc(C(=O)O)cc1)Nc1cccc(C(F)(F)F)c1 was read as CBFb-RUNX1 inh inactive, Six1-Eya2 blk inactive, Gal4-VP16 FLuc inactive, CtBP-E1A inh inactive, MBNL1-CUG inh inactive and RORg inh inconclusive.
COc1ccc(Cl)cc1NC(=O)c1[nH]nc(OC)c1[N+](=O)[O-] was read as CBFb-RUNX1 inh inactive, Six1-Eya2 blk inactive, Gal4-VP16 FLuc inactive[10 µM], CtBP-E1A inh inactive, MBNL1-CUG inh inactive and RORg inh 3.5µM.
Screening COc1ccc(C2CCCN2C(=O)Nc2ccc(C)c(C)c2)cc1OC (configuration not stated) returned CBFb-RUNX1 inh inactive, Six1-Eya2 blk inactive, Gal4-VP16 FLuc inactive, CtBP-E1A inh inactive, MBNL1-CUG inh inactive and RORg inh inactive.
`Cc1nn(-c2nnc(C)c(=O)[nH]2)c(C)c1SCC(=O)Nc1ccc(F)cc1` gave CBFb-RUNX1 inh inactive, Six1-Eya2 blk inactive, Gal4-VP16 FLuc inactive, CtBP-E1A inh inactive, MBNL1-CUG inh inactive and RORg inh inconclusive.
For CSc1ccccc1NC(=O)CN(C)CC(=O)Nc1ccccc1C(F)(F)F the results were CBFb-RUNX1 inh inactive, Six1-Eya2 blk inactive, Gal4-VP16 FLuc inactive[10 µM], CtBP-E1A inh inactive, MBNL1-CUG inh inactive and RORg inh 8.9µM.
For O=C(Nc1cccc([N+](=O)[O-])c1)c1cc2ccccc2cc1O the results were CBFb-RUNX1 inh inconclusive, Six1-Eya2 blk inactive, Gal4-VP16 FLuc 4.5µM, CtBP-E1A inh inactive, MBNL1-CUG inh inactive and RORg inh 5µM.
For CCCCNC(=O)C(NC(=O)c1ccc(=O)[nH]c1)C(=O)c1ccccc1 (configuration not stated) the results were Six1-Eya2 blk inactive and CtBP-E1A inh inactive.
`Nc1nc(Nc2ccccc2)nc2ccccc12` gave CBFb-RUNX1 inh inactive, Six1-Eya2 blk inactive, Gal4-VP16 FLuc inconclusive, CtBP-E1A inh inactive, MBNL1-CUG inh inactive and RORg inh inconclusive.
CCOc1ccc(/C=N/NC(=O)c2[nH]ncc2Br)c(O)c1 was read as CBFb-RUNX1 inh inactive, Six1-Eya2 blk -83, Gal4-VP16 FLuc 11µM, CtBP-E1A inh -92, MBNL1-CUG inh inactive and RORg inh 3.5µM.
Screening Cc1ccccc1-c1cc(-c2ccccc2O)n[nH]1 returned CBFb-RUNX1 inh inactive, Six1-Eya2 blk inactive, Gal4-VP16 FLuc inconclusive, CtBP-E1A inh inactive, MBNL1-CUG inh inactive and RORg inh 5.6µM.
Screening COc1ccc(/C=N/Nc2cc(C)nc3ccccc23)cc1 returned Six1-Eya2 blk inactive, Gal4-VP16 FLuc inconclusive, CtBP-E1A inh inconclusive, MBNL1-CUG inh inconclusive and RORg inh inconclusive.
